# Assay results reported in PubChem BioAssay (NCATS).
# A number with no mark means an inactive call. Inconclusive results are not listed. Calls of active or inactive are those of the source. Unless noted, calls come from the whole dose curve; as a rule, active = well fitted curve in either direction with a large enough effect (not every such curve was filed as active); inconclusive = small, poorly fitted or top-dose-only effect, or another doubt; inactive = flat fitted curve, though single readings scatter.
# Assays:
# [1] = molecular target: Lysosomal acid glucosylceramidase (Homo sapiens) (UniProt P04062); assay: Glucocerebrosidase-p2 (AID 348; in the data active = potency below about 10 µM; note: potency is the fitted concentration of half-maximal effect); conditions: purified GBA, blue fluorogenic substrate, 40 min
# Chain of Lysosomal acid glucosylceramidase (Homo sapiens) (P04062 whole entry, looked up): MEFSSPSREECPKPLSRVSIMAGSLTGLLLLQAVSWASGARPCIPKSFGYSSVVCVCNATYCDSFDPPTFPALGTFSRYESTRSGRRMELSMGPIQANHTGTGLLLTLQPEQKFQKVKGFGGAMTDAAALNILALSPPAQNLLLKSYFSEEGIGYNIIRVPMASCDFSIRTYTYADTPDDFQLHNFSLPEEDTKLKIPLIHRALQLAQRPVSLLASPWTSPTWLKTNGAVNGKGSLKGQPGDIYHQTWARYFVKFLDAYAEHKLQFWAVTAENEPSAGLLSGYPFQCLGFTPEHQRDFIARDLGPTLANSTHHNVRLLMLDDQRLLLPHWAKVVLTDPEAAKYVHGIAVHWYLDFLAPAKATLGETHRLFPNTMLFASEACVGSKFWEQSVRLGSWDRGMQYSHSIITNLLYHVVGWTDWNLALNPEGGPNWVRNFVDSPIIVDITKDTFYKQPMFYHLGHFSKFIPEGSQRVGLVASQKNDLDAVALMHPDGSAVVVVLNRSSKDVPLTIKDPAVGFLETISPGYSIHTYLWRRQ
# How it was run: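 Compounds titrated from 0.6 nM upwards against 0.2 nM enzyme in pH 5.9 citric acid/KH2PO4, taurocholate, tween-20; blue fluorogenic substrate 80 uM, 40 min room temperature, stopped and read Ex 365/Em 440 for AC50.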
# [2] = AP1 Signaling Pathway (AID 357); conditions: ME-180 AP-1-bla reporter, EGF-induced, beta-lactamase ratio, 5 h; at 7.69 µM (top of the series) unless noted;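 note: ME-180 reporter cells stimulated with EGF at its EC50 level; % is set by controls: 0 for no effect and ±100 for the full control effect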
# How it was run: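 AP-1-bla ME-180 cells, Opti-MEM + 0.5% dialyzed FBS, plated overnight 37 °C. Cpd titration + EC50 EGF, 5 h 37 °C. CCF4 2.5 h RT; ex 405, em 460/530 ratio → %activity, AC50.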
# [3] = NFAT Signaling Pathway (AID 444); conditions: Jurkat NFAT-bla M1, carbachol, beta-lactamase ratio, 5 h; at 7.69 µM (top of the series) unless noted;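 note: carbachol stimulus at about its EC50 of 1 µM final; % is set by controls: 0 for no effect and ±100 for the full control effect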
# How it was run: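 Jurkat cells carrying an NFAT-driven β-lactamase reporter and co-transfected muscarinic M1 receptor were treated with compound plus carbachol (1 uM final, an EC50 level) for 5 h at 37 °C. CCF4 loading followed for 1 h at RT; 460/530 nm ratio gave %activity.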
# [4] = Stat Signaling Pathway (AID 446); conditions: ME-180 SIE beta-lactamase reporter, IL-6 stimulated, 5 h; at 7.69 µM (top of the series) unless noted;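 note: ME-180 cervical cancer cells given 40 pM IL-6 alongside compound; SIE-controlled beta-lactamase reporter measured as 460/530 nm FRET emission ratio; % is set by controls: 0 for no effect and ±100 for the full control effect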
# How it was run: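 Screening format detects activators and inhibitors alike: ME-180 SIE-bla cells stimulated at 40 pM IL-6 for 5 hrs with compound, then dual-emission beta-lactamase read at 405 nm excitation.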
# [5] = molecular target: Glucocorticoid receptor (Homo sapiens) (UniProt P04150); assay: GR-GFP Redistribution (AID 450;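 active = compounds whose dose series gives a full or clear partial fitted curve of increased nuclear translocation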; note: potency is the fitted concentration of half-maximal effect); conditions: U2OS GR-GFP nuclear translocation, laser cytometry, 2 h
# Chain of Glucocorticoid receptor (Homo sapiens) (P04150 whole entry, looked up, the tested form may be a part): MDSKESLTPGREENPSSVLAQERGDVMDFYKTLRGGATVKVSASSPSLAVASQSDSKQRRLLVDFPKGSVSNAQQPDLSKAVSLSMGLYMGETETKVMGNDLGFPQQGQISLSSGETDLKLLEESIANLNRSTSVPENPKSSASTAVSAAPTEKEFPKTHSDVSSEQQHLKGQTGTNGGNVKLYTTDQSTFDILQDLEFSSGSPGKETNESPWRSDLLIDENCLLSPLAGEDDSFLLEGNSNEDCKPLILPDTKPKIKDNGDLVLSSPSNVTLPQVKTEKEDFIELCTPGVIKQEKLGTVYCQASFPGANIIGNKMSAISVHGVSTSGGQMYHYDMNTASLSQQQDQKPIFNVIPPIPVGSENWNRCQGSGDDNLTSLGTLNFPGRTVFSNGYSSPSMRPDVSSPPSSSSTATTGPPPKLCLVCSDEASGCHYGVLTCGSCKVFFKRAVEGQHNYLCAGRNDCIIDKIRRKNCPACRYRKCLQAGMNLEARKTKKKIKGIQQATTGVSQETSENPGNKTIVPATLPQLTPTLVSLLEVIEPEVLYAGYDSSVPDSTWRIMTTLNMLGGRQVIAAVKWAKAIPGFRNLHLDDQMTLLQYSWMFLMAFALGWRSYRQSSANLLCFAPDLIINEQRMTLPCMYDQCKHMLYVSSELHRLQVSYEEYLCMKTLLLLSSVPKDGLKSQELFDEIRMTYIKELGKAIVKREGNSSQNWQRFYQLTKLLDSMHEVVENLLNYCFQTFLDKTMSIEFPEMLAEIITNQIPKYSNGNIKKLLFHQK
# [6] = molecular target: Glucocorticoid receptor (Homo sapiens) (UniProt P04150); assay: GR-EFC Redistribution (AID 451; calls by dose curve; note: potency is the fitted concentration of half-maximal effect); conditions: CHO-K1 GR-EFC translocation, beta-gal luminescence, 2 h
# How it was run: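 CHO-K1 cells stably expressing nuclear-localized β-gal enzyme acceptor and GR fused C-terminally to the enzyme donor fragment; ligand-driven nuclear translocation restores β-gal by complementation. Compounds titrated up to 46 uM final, 2 h at 37 °C; luminescence read.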
# [7] = molecular target: Mitogen-activated protein kinase 10 (Mus musculus) (UniProt Q61831); assay: JNK3 AlphaScreen Assay (AID 530); conditions: JNK3 lysate, c-Jun phosphorylation; series mostly up to 11.4 µM;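 note: kinase came from lysate of stimulated human HepG2 cells; signal reports phosphorylation of biotinylated GST-cJun 1-79 at Ser73 with 10 µM ATP; % is set by controls: 0 for no effect and ±100 for the full control effect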
# How it was run: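 Inhibitors reduce antibody binding to phosphorylated biotin-cJun, lowering AlphaScreen luminescence. Lysates from HepG2 cells pre-activated by IL-1beta plus TNF-alpha supplied JNK3; compounds were titrated.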
# [8] = molecular target: Cytochrome P450 3A4 (Homo sapiens) (UniProt P08684); assay: qHTS Assay for Activators of Cytochrome P450 3A4 (AID 885; active = well fitted curve in the direction sought with a large enough effect; an effect the other way counts as inactive or inconclusive; note: nearly all actives have a fitted effect of over 65% in size); conditions: recombinant CYP3A4, Luciferin-PPXE luminescence, 60 min; series mostly up to 11.4 µM
# Chain of Cytochrome P450 3A4 (Homo sapiens) (P08684 whole entry, looked up): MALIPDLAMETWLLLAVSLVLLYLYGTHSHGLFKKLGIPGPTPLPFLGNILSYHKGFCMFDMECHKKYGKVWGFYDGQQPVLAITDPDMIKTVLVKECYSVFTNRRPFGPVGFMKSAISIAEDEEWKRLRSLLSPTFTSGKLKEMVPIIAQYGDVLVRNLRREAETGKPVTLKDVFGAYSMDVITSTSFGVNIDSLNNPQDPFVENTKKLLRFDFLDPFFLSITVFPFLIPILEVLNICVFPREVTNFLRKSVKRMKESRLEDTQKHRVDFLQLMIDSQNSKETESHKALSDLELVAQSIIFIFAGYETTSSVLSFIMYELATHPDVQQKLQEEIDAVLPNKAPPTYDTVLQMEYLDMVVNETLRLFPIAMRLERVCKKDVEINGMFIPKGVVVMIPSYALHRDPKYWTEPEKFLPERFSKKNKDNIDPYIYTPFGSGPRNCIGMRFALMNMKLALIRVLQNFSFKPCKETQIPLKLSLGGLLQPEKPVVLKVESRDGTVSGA
# How it was run: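 Steps: enzyme/substrate mix dispensed; compound added, 10 min RT; NADPH regeneration solution added, 60 min RT; luciferin detection buffer stops reaction; 20 min later luminescence measured.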
# [9] = molecular target: Cytochrome P450 2D6 (Homo sapiens) (UniProt P10635); assay: qHTS Assay for Inhibitors and Substrates of Cytochrome P450 2D6 (AID 891; active = well fitted curve in the direction sought with a large enough effect; an effect the other way counts as inactive or inconclusive; note: nearly all actives have a fitted effect of over 60% in size; note: potency is the fitted concentration of half-maximal effect); conditions: recombinant CYP2D6, luciferin-ME EGE luminescence; series mostly up to 11.4 µM
# Chain of Cytochrome P450 2D6 (Homo sapiens) (P10635 whole entry, looked up): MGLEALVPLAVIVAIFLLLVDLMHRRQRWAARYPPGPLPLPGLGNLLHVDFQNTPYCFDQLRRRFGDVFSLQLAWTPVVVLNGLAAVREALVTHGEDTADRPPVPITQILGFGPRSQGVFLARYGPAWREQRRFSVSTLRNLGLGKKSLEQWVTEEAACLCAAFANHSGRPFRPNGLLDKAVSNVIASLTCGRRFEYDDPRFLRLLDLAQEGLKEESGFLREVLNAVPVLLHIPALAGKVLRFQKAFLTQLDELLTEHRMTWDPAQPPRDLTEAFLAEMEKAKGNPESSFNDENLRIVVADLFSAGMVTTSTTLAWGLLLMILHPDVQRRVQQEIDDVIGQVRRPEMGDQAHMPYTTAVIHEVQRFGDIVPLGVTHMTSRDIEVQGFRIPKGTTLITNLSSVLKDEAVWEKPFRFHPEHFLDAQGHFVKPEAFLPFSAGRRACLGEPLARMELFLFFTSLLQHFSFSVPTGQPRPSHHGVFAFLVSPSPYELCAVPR
# How it was run: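 Human CYP2D6 (5 nM) with 30 uM Luciferin-ME EGE (at Km) in 100 mM KPO4, compound preincubated 10 min, then NADPH regeneration system for 60 min at room temperature. Luciferin read by luminescence; normalized to 1.43 uM quinidine.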
# [10] = molecular target: Cytochrome P450 2C19 (Homo sapiens) (UniProt P33261); assay: qHTS Assay for Inhibitors and Substrates of Cytochrome P450 2C19 (AID 899; active = well fitted curve in the direction sought with a large enough effect; an effect the other way counts as inactive or inconclusive; note: nearly all actives have a fitted effect of over 60% in size; note: potency is the fitted concentration of half-maximal effect); conditions: recombinant CYP2C19, luciferin-H EGE luminescence; series mostly up to 11.4 µM
# Chain of Cytochrome P450 2C19 (Homo sapiens) (P33261 whole entry, looked up): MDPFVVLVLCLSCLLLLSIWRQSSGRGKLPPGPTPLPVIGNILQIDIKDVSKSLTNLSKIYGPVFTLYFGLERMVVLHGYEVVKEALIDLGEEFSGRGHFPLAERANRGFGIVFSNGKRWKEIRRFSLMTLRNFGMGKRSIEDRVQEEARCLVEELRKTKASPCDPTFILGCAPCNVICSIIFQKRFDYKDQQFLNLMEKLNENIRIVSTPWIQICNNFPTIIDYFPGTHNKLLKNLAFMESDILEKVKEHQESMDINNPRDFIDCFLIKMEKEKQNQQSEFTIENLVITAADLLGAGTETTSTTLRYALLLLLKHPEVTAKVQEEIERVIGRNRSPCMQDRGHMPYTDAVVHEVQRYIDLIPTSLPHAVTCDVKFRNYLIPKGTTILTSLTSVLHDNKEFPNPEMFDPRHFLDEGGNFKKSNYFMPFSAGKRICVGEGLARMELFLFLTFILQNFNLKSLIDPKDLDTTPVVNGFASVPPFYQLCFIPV
# How it was run: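 NADPH-dependent conversion of Luciferin-H EGE (10uM, at KM) by 5nM enzyme in 50mM KPO4, 60 min at 37C following 10 min compound preincubation. Stopped with luciferin detection buffer; luminescence read after 20 min.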
# [11] = molecular target: 3',5'-cyclic-AMP phosphodiesterase 4B (Homo sapiens) (UniProt Q07343); assay: qHTS Assay for Inhibitors of PDE-IV (AID 607; active = well fitted activation curve with a large enough effect in the main read-out, with a control signal flat, not every such curve was filed as active; note: % of control where 0% means no effect); conditions: HEK293 ACTOne CNG channel cells, membrane potential fluorescence; series mostly up to 22.9 µM
# Chain of 3',5'-cyclic-AMP phosphodiesterase 4B (Homo sapiens) (Q07343 whole entry, looked up): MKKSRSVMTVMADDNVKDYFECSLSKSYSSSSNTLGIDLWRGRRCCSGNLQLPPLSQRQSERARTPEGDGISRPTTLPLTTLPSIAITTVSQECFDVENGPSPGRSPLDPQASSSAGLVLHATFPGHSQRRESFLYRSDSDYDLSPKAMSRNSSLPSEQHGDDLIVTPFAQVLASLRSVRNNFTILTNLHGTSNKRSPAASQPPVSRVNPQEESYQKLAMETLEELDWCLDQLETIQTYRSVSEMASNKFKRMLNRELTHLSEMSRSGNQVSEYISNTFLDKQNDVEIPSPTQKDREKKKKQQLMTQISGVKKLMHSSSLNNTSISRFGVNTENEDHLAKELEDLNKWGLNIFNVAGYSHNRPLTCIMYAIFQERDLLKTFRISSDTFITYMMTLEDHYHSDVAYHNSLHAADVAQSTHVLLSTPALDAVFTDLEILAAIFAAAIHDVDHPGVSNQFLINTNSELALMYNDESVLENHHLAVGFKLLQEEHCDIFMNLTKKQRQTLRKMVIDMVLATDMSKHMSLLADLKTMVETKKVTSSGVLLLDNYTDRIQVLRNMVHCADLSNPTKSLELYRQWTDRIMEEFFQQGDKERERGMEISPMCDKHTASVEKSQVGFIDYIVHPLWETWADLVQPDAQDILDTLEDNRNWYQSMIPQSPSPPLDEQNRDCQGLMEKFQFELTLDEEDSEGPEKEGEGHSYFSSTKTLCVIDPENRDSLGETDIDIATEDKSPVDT
# How it was run: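 The readout is membrane depolarisation from a cAMP-sensing CNG channel, detected with a potential dye at ex 535/em 590. Cells were HEK293-derived (endogenous PDE-IV) at 1000 cells/well, titrated up to 22.9 uM final.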
# [12] = molecular target: Cytochrome P450 2C9 (Homo sapiens) (UniProt P11712); assay: qHTS Assay for Inhibitors and Substrates of Cytochrome P450 2C9 (AID 883; active = well fitted curve in the direction sought with a large enough effect; an effect the other way counts as inactive or inconclusive; note: nearly all actives have a fitted effect of over 60% in size; note: potency is the fitted concentration of half-maximal effect); conditions: recombinant CYP2C9, luciferin-H luminescence, 60 min; series mostly up to 11.4 µM
# Chain of Cytochrome P450 2C9 (Homo sapiens) (P11712 whole entry, looked up): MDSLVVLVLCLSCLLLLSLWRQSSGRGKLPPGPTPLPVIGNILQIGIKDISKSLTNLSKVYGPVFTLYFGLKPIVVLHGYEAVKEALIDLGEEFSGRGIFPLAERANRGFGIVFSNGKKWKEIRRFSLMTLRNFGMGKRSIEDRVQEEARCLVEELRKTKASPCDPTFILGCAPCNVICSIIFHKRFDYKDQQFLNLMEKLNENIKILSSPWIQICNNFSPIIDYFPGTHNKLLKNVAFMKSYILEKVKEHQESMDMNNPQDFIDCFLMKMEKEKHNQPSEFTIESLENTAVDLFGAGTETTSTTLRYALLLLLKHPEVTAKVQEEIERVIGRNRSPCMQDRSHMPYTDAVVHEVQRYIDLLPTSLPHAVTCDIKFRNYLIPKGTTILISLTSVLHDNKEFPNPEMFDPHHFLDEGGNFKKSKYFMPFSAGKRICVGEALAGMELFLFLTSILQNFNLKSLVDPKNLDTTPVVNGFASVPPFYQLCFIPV
# How it was run: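 A luminogenic readout tracked human CYP2C9 (10nM) converting deoxyluciferin (100uM, at KM) in 25mM KPO4 during 60 min at 37C with regenerated NADPH. Values normalized to 57uM sulphaphenazole as complete inhibition.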
# [13] = molecular target: Cytochrome P450 3A4 (Homo sapiens) (UniProt P08684); assay: qHTS Assay for Inhibitors and Substrates of Cytochrome P450 3A4 (AID 884; active = well fitted curve in the direction sought with a large enough effect; an effect the other way counts as inactive or inconclusive; note: nearly all actives have a fitted effect of over 50% in size; note: potency is the fitted concentration of half-maximal effect); conditions: recombinant CYP3A4, Luciferin-PPXE luminescence; series mostly up to 57.1 µM
# How it was run: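 20 nM human CYP3A4 with 25 uM Luciferin-PPXE (at KM) in 200 mM KPO4, preincubated 10 min with compound; NADPH regeneration started a 60 min RT reaction. Luciferin detected by luminescence, normalized to 57 uM ketoconazole as full inhibition.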
smiles,measurement,setting,value
CN(Cc1cc(Br)cc(Br)c1O)Cc1c(O)ccc2ccccc12,Potency,[1],> 11.4 µM
same,"activity change, negative = inhibition",[2],3.01%
same,"activity change, negative = inhibition",[3],-25.5%
same,"activity, negative = inhibition",[4],-8.41%
same,Potency,[5],> 46 µM
same,Potency,[6],> 9.22 µM
same,Potency,[7],inactive
same,Potency,[8],inactive
same,Potency,[9],1.58 µM (active)
same,Potency,[10],0.501 µM (active)
O=S(=O)(O)c1ccc2c(N=Nc3c(O)ccc4ccccc34)cccc2c1,Potency,[1],> 11.4 µM
same,"activity change, negative = inhibition",[2],-13.3%
same,"activity change, negative = inhibition",[3],-11.8%
same,"activity, negative = inhibition",[4],-5.48%
same,Potency,[5],> 46 µM
same,Potency,[6],> 9.22 µM
same,Potency,[11],inactive
O=S(=O)(O)c1ccc(NN(c2c(O)ccc3ccccc23)S(=O)(=O)O)cc1,Potency,[1],> 11.4 µM
same,"activity change, negative = inhibition",[2],8.88%
same,"activity change, negative = inhibition",[3],-1.45%
same,"activity, negative = inhibition",[4],-0.169%
same,Potency,[5],> 46 µM
same,Potency,[6],> 9.22 µM
same,Potency,[11],inactive
CN(C)CN1CSC(=S)N(CN(C)C)C1,Potency,[12],3.16 µM (active)
COCCn1c(=O)c(-c2cc(F)cc(F)c2)nc2cnc(Oc3ccc(OC)cc3)nc21,Potency,[13],3.16 µM (active)
same,Potency,[8],inactive
COc1ccc(C(=O)N2CCC[C@@]3(CCN(c4ccccc4)C3)C2)cc1,Potency,[8],inactive
CC(C)c1ccc2c(c1)CC[C@H]1[C@@](C)(CN)CCC[C@@]21C,Potency,[9],1.26 µM (active)
O=C(O)CSCC(=O)c1ccccc1,Potency,[1],> 11.4 µM
same,"activity change, negative = inhibition",[2],3.6%
same,"activity change, negative = inhibition",[3],11.1%
same,Potency,[5],> 46 µM
same,Potency,[6],> 9.22 µM
same,Potency,[7],inactive
same,Potency,[11],inactive
same,Potency,[12],inactive
same,"activity change, negative = inhibition",[13],-4.13% [at 11.4 µM]
same,Potency,[9],inactive
same,Potency,[10],inactive
N=C(N)SC(c1ccccc1)c1ccccc1,Potency,[1],> 11.4 µM
same,"activity change, negative = inhibition",[2],6.69%
same,"activity, negative = inhibition",[4],0.795%
same,Potency,[5],> 46 µM
same,Potency,[6],> 9.22 µM
same,Potency,[7],inactive
same,Potency,[11],inactive
CCN(CC)CCN1C(=O)c2cccc3cc(N)cc(c23)C1=O,Potency,[1],> 11.4 µM
same,"activity change, negative = inhibition",[2],25.3%
same,"activity change, negative = inhibition",[3],-6.74%
same,Potency,[5],> 46 µM
same,Potency,[6],> 9.22 µM
same,Potency,[7],inactive
same,Potency,[11],inactive
CN(C)CCC[C@@H]1c2ccccc2Oc2ccc(C(F)(F)F)cc21,Potency,[1],> 11.4 µM
same,"activity change, negative = inhibition",[2],21.1%
same,"activity, negative = inhibition",[4],4.88%
same,Potency,[5],> 46 µM
same,Potency,[6],> 9.22 µM
same,Potency,[7],inactive
same,Potency,[11],inactive
NC(=O)SCC(=O)Nc1ccc2ncccc2c1,Potency,[1],> 11.4 µM
same,"activity change, negative = inhibition",[2],1.01%
same,"activity change, negative = inhibition",[3],12.1%
same,Potency,[5],> 46 µM
same,Potency,[7],inactive
same,Potency,[11],inactive
O=C1C2=C(Nc3cc([N+](=O)[O-])ccc3N2)O[C@@H]1c1ccc([C@H]2OC3=C(Nc4ccc([N+](=O)[O-])cc4N3)C2=O)cc1,Potency,[1],> 11.4 µM
same,"activity change, negative = inhibition",[2],-12.2%
same,"activity change, negative = inhibition",[3],4.88%
same,Potency,[5],> 46 µM
same,Potency,[6],> 9.22 µM
same,Potency,[7],inactive
same,Potency,[11],inactive
same,Potency,[8],inactive
C[C@H](CCC(=O)O)[C@H]1CC[C@@H]2[C@H]3CC[C@H]4C[C@H](O)CC[C@@]4(C)[C@@H]3CC[C@@]21C,Potency,[1],> 11.4 µM
same,"activity change, negative = inhibition",[2],17.2%
same,"activity, negative = inhibition",[4],-10%
same,Potency,[5],> 46 µM
same,Potency,[6],> 9.22 µM
same,Potency,[7],inactive
same,Potency,[11],inactive
CC(=O)NC1=C(OS(=O)(=O)c2ccc(C)cc2)CN(C)C1=O,Potency,[1],> 11.4 µM
same,"activity change, negative = inhibition",[2],24.1%
same,"activity, negative = inhibition",[4],-10.5%
same,Potency,[5],> 46 µM
same,Potency,[6],> 9.22 µM
same,Potency,[7],inactive
same,Potency,[11],inactive
O=C(O)[C@H](/C=C\c1ccccc1)c1ccccc1,Potency,[1],> 11.4 µM
same,"activity change, negative = inhibition",[2],0.652%
same,"activity change, negative = inhibition",[3],-12%
same,Potency,[5],> 46 µM
same,Potency,[6],> 9.22 µM
same,Potency,[7],inactive
same,Potency,[11],inactive
